Compound activity as filed in PubChem.
D1 ag: agonists of human D1 dopamine receptor | hit rate 1% among 360,000 | HEK293 T-REx D1 cells, calcium flux, agonist mode | P21728 | activation, % at 2 µM | AID 504660; in the data active = activation above about 30%
Target sequence (P21728 whole entry, looked up): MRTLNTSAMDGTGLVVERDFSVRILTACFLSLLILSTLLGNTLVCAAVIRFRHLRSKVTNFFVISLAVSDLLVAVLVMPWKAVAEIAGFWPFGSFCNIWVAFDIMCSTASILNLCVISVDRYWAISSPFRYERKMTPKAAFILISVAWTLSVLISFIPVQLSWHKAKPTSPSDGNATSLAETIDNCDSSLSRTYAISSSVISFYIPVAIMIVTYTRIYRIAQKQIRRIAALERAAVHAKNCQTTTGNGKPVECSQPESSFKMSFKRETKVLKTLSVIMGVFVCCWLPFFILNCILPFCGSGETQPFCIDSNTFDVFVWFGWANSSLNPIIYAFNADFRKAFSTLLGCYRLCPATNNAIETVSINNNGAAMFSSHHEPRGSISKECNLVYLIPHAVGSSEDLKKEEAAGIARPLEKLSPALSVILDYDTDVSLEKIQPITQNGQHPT
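Inducible HEK293 T-REx D1 cells, force-coupled to calcium signalling, were plated at 4000 cells/well with tetracycline and held overnight at 30 C. After no-wash calcium dye loading, compound-evoked calcium rise over 180 s flagged agonists.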
D1 PAM: human D1 dopamine receptor positive modulation; P21728; HEK293 TREx D1 cells, calcium flux, dopamine EC20 potentiation; potentiation, % at 10 µM; hit rate 0.036% among 360,000; in the data active = potentiation above about 30%
D1 antagonist: human D1 dopamine receptor antagonism | P21728 | HEK293 TREx D1 cells, calcium flux, dopamine EC80; stronger effect = lower value | activity change, negative = inhibition, % at 10 µM | hit rate 3.2% among 360,000 | AID 504652; in the data active = activity change below about -30%
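Antagonism measured as reduced calcium response to an EC80 dopamine addition following 180 s compound pre-read; cells were inducible HEK293 Trex D1 plated overnight at 30 C, read kinetically at 1 cycle/sec.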
DRD3 agonist: agonists of human D3 dopamine receptor | D3R DiscoveRx beta-arrestin cells, luminescence, 90 min | P35462 | hit rate 0.58% among 410,000 | max activation, %; in the data active = max activation above about 30%
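Cells at 1500/well, incubated overnight, then treated with pinned compounds (dopamine as control) for 90 min at 37 degrees C. DiscoveRx reagent added for 30 - 60 minutes at room temperature; luminescence read.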
DRD3 antagonist: antagonists of human D3 dopamine receptor; P35462; D3R cells, DiscoveRx beta-arrestin luminescence, antagonist mode; stronger effect = lower value; max response, negative = inhibition, %; hit rate 2.5% among 360,000; AID 652054; in the data active = max response below about -50%
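Cells expressing the human receptor were seeded at 1500 cells/well, incubated overnight at 37 degrees C in 5% CO2, then exposed to library compounds with dopamine controls for 90 minutes at 37 degrees C before luminescent detection.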
Each line names hits and unclear results; the compound was inactive in the other large screens; ! = not active in a repeat. Shown are actives, neighbours in structure and some others; about 6% of the full set was active somewhere.

Cn1nnnc1SCCCNCc1ccc(-c2ccc(F)c(Cl)c2)o1	none (no result: DRD3 antagonist)
Clc1cccc(-c2ccc(CNCCCN3CCOCC3)o2)c1	DRD3 antagonist -80
CN1CCc2c(sc3c2C(=O)NC(c2ccc(OC(=O)c4ccc(C(C)(C)C)cc4)cc2)N3)C1 (centres undefined)	D1 ag 263 (no result: DRD3 antagonist)
CC(C)(C)C1CCc2c(sc(NC(=O)c3ccc(Cl)cc3)c2C(=O)NCc2ccco2)C1 (centres undefined)	none (no result: DRD3 antagonist)
CC1CCN(CCc2nc3cc(NC(=O)Nc4ccccc4)ccc3n2C)CC1	DRD3 antagonist -60
Cc1ccc(NC(=O)c2cnn(-c3ccccc3)c2C)cc1	none
CC(=O)NC(c1ccco1)c1cc(Br)c2cccnc2c1O (centres undefined)	none (no result: DRD3 agonist, DRD3 antagonist)
O=C(COc1ccccc1Cl)Nc1ccc(N2CCN(C(=O)c3ccccc3)CC2)cc1	D1 antagonist -52
COc1nc(-c2ccccc2)ccc1-c1noc(-c2ccccc2F)n1	D1 ag 159
CN(C)CCCNc1nc2cc(-c3cccc(Cl)c3)sc2c(=O)n1C	DRD3 antagonist -60 (no result: D1 ag, D1 PAM, D1 antagonist)
Oc1c(Cl)cc(Cl)cc1/C=N/NC(=S)NC1CC2C=CC1C2 (centres undefined)	DRD3 antagonist -85.4
O=C(CCCN1C(=O)/C(=C\c2ccccc2)SC1=S)N1CCOCC1	none (no result: D1 ag, D1 PAM, D1 antagonist)
O=C1CC(SCc2nc3ccccc3[nH]2)C(=O)N1c1cccc(Cl)c1 (centres undefined)	none
COc1ccc(C(CC(=O)Nc2ccc(F)c(Cl)c2)N2Cc3ccccc3C2=O)cc1OC (centres undefined)	none (no result: DRD3 antagonist)
O=C(O)c1ccc(/C=N/NC(=O)c2cc3c(ccc4ccccc43)o2)cc1	none
CCCn1c2ccccc2c2cnn(CC(=O)NCC3CCN(Cc4ccc(F)cc4)CC3)c(=O)c21	none (no result: DRD3 antagonist)
COC(=O)c1sccc1S(=O)(=O)N(CC(=O)Nc1cc(C)ccc1C)c1ccc(C)c(C)c1	none (no result: DRD3 antagonist)
Cc1cc(C)c(C#N)c(SCc2nnc(-c3ccccc3[N+](=O)[O-])o2)n1	D1 ag 38
CO[C@@H]1[C@@H](OC)[C@H](C)[C@@](O)(CC(=O)O)O[C@H]1[C@H](C)[C@H]1O[C@@]2(CC[C@@](C)([C@H]3CC[C@@](C)([C@@H]4O[C@@H]([C@H]5O[C@](C)(O)[C@H](C)C[C@@H]5C)C[C@@H]4OC4C[C@H](OC)[C@@H](OC)[C@H](C)O4)O3)O2)C[C@H](O)[C@H]1C (some centres undefined)	none (no result: D1 ag, D1 PAM, D1 antagonist, DRD3 antagonist)
COC(=O)/C(=C\C(=O)c1ccccc1)Nc1cccc(C(F)(F)F)c1	DRD3 antagonist -76
Cn1c(=O)cc(N2CCN(C(=O)c3ccco3)CC2)[nH]c1=O	DRD3 antagonist -113
N#C/C(=C\Nc1ccccc1O)c1nc2ccccc2o1	D1 antagonist -36.2
COC(=O)c1[nH]c2ccc(C)cc2c1NC(=O)c1ccccc1[N+](=O)[O-]	D1 antagonist -35.8
COc1ccc(OC)c(/C=C(\C#N)c2nc(-c3ccc(F)cc3)cs2)c1	D1 ag 41.8 (no result: DRD3 antagonist)
CCOC(=O)c1c(-c2ccc(OC)cc2)csc1/N=C/C1C(=O)CCCC1=O	D1 antagonist -47
COc1ccc(NC(=O)CSc2nc(-c3ccc(C)cc3)cc(C(F)(F)F)c2C#N)cc1	D1 antagonist -41.2
CC(=O)c1ccc(N2CCN(C(=O)c3ccco3)CC2)c(F)c1	none
O=C(Nc1ccc(N2CCCC2)cc1)c1ccc(Cl)cc1Cl	none
COc1cccc(C(=O)NC2CC3CCCC(C2)N3CC(=O)Nc2ccccc2)c1 (centres undefined)	DRD3 antagonist -59
COc1ccc(-n2ncc(C(=O)NCc3cccs3)c2C2CCN(C(=O)OC(C)(C)C)CC2)cc1	none (no result: DRD3 antagonist)
Cc1cc(-c2ccccc2)nc2[nH]n(-c3ccccc3)c(=O)c12	DRD3 antagonist -68.5
C=C[C@@H]1c2ccccc2N(S(=O)(=O)c2ccc(C)cc2)[C@H](c2ccc(C(F)(F)F)cc2)C1(C#N)C#N	D1 antagonist -32
C[C@H](NC(=O)[C@H](Cc1ccccc1)n1c(=O)[nH]c2ccccc2c1=O)C(=O)N1CCC(C(=O)O)CC1	DRD3 agonist 36.4
COc1ccc(-c2cc(C(F)(F)F)c(C#N)c(SCC(=O)Nc3ccccc3F)n2)cc1	none (no result: DRD3 antagonist)
O=S(=O)(Nc1cccc(-c2ccc(N3CCOCC3)nn2)c1)c1ccc(F)c(C(F)(F)F)c1	none (no result: DRD3 antagonist)
Cc1ccc(CSc2nnc3[nH]c(=O)cc(C)n23)cc1	none (no result: D1 antagonist, DRD3 antagonist)
Cc1ccc(-n2ncc3c(N4CCN(C)CC4)ncnc32)cc1	D1 antagonist -30.5 (no result: DRD3 antagonist)
COc1cccc(OCC(=O)NNC(=O)c2ccc3ccccc3c2O)c1	D1 antagonist -37
Cc1ccccc1OCc1nc2ccccc2c(=O)n1/N=C/c1cccc([N+](=O)[O-])c1	D1 antagonist -32
COc1ccc(CCCc2nnc(SCC(=O)Nc3cccc(C)c3)o2)cc1	D1 ag 46.5!, D1 antagonist -42.9!
O=C(O)c1ccc(-n2nnnc2SCc2ccccc2)cc1	DRD3 antagonist inconclusive
CCCSCCCNC(=O)c1cc2n(n1)CCCN(Cc1ccc(C)cc1)C2=O	D1 ag 55.7 (no result: DRD3 antagonist)
O=C(CCc1nc(-c2cccs2)no1)Nc1ccc([N+](=O)[O-])cc1	none (no result: DRD3 antagonist)
Cc1ccc(Cl)cc1N1CCN(CCCNC(=O)Cn2ncc3c([nH]c4ccccc43)c2=O)CC1	none (no result: DRD3 antagonist)
CCC1Oc2ccc(C)cc2N(CC(=O)NCCCN2CCN(Cc3ccccc3)CC2)C1=O (centres undefined)	DRD3 antagonist -75
CCCCCCCCNS(=O)(=O)CCNCc1ccco1	DRD3 agonist 37 (no result: D1 ag, D1 PAM, D1 antagonist)
COc1cc(NC(=O)C[n+]2ccc(C(=O)c3ccccc3)cc2)cc(OC)c1	DRD3 antagonist -72 (no result: D1 ag, D1 PAM, D1 antagonist)
CC(=O)N1CCCC1c1nc2ccccc2n1Cc1cccc(Cl)c1 (centres undefined)	D1 antagonist -32.5 (no result: DRD3 antagonist)
CC(C)CC(=O)Nc1cccc(C(C)O)c1 (centres undefined)	D1 antagonist -31 (no result: DRD3 agonist, DRD3 antagonist)
CCNC(=O)C(CCSC)NS(=O)(=O)c1ccc(C)cc1 (centres undefined)	none
Cc1ccc(CNC(=O)c2ccc(CSCc3ccccc3Cl)o2)cc1	none (no result: DRD3 antagonist)
COc1ccc(N2CC(O)(c3ccc(F)cc3)[N+]3=C2CCCC3)cc1 (centres undefined)	DRD3 antagonist inconclusive
O=C(NCCS(=O)(=O)NCc1ccccc1Cl)c1ccc2c(c1)OCO2	D1 antagonist -35
COCCCNC(=O)NC(CCC(C)C)c1c(-n2cccc2)sc2c1CCN(C)C2 (centres undefined)	none (no result: DRD3 antagonist)
CSc1cccc(CN2CCC(CO)(Cc3cccc(C(F)(F)F)c3)CC2)c1	D1 ag 41, DRD3 antagonist inconclusive
COc1cc(NC(=O)CSc2nc(-c3ccc(C(C)C)cc3)no2)cc(OC)c1	none (no result: DRD3 antagonist)
Cc1ccc(OCc2nc3ccccc3n2CCOc2ccc(Cl)cc2)cc1	D1 ag 41 (no result: DRD3 antagonist)
O=C(O)C1CCN(S(=O)(=O)c2ccc(N3CCCC3C(=O)O)c([N+](=O)[O-])c2)CC1 (centres undefined)	DRD3 antagonist -81.6
COc1ccc(-n2c(SCC(=O)N3CCCc4ccccc43)nc3c([nH]c4ccccc43)c2=O)cc1	none (no result: DRD3 antagonist)
Cc1ccc(Cl)cc1NC(=O)C1CCCN(S(=O)(=O)c2c(C)noc2/C=C/N(C)C)C1 (centres undefined)	none (no result: DRD3 antagonist)
COc1ccc(N2CC(O)(c3ccc(OC(F)F)cc3)[N+]3=C2CCCC3)cc1 (centres undefined)	DRD3 antagonist -50
O=C(Oc1cccc2cccnc12)c1ccc2c(c1)OCCO2	DRD3 antagonist -84
CCn1c(NCc2cccc(Cl)c2)nc2ccccc21	none (no result: DRD3 antagonist)
CCc1ccccc1NS(=O)(=O)c1ccc2c(c1)CC(=O)N2	none (no result: DRD3 antagonist)
COc1ccc(CCNC(=O)CCc2c(C)nc3c4c(C)cc(C)nc4nn3c2C)cc1OC	none (no result: DRD3 antagonist)
Cc1c(-c2ccc(F)cc2)nc(N)c(C#N)c1-c1ccco1	D1 antagonist -33
Oc1c(Br)cc(Cl)cc1C=Nc1ccccc1Br	DRD3 antagonist -72.6
CN(CC(=O)Nc1ccc(F)c(F)c1F)C(=O)c1ccc(N2CCCC2=O)cc1	none (no result: D1 ag, D1 PAM, D1 antagonist)
